About 83,000 compounds went through this panel and 20% of them were active in at least one assay; those are over-represented in the sample as a whole.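 Assay: single dose, 48 h. Readout: percent growth (0 = no net growth; negative = cell death). Active: <10.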 Unmarked numbers belong to inactive results. The source made the active and inactive calls.
Legend:
Assay in all cases: NCI-60 one-dose screen, 48 h (100 = growth as untreated, 0 = no growth, -100 = all killed)
Conditions in all cases: 10 µM unless noted
[1] = system: NCI-H23 lung
[2] = system: NCI-H226 lung
[3] = system: NCI-H322M lung
[4] = system: HOP-62 NSCLC
[5] = system: NCI-H460 lung
[6] = system: NCI-H522 lung
[7] = system: A549/ATCC NSCLC
[8] = system: 786-0 renal
[9] = system: COLO 205 colon
[10] = system: DU-145 prostate
[11] = system: K-562 leukemia
[12] = system: MDA-MB-231 breast
[13] = system: RXF 393 renal
[14] = system: SF-268 CNS
[15] = system: SF-295 CNS
[16] = system: SF-539 CNS
[17] = system: UACC-257 melanoma
[18] = system: M14 melanoma
[19] = system: MALME-3M melanoma

Row | Structure (SMILES) | growth [1] | growth [2] | growth [3] | growth [4] | growth [5] | growth [6] | growth [7] [%] | growth [8] | growth [9] | growth [10] | growth [11] | growth [12] | growth [13] | growth [14] | growth [15] | growth [16] | growth [17] | growth [18] | growth [19]
1 | COc1ccc(C2CC(c3cccc(Nc4nc(Cl)nc5cc(OC)c(OC)cc45)c3)=Nc3c(N)nc(N)nc3N2)cc1 (configuration not stated) | 81.6% | 84.8% | 91.5% | 53.4% | 61.9% | 78.6% | 82.3 | 71.4% | 96.4% | 88.8% | 4.51% (active) | 87% | 76.3% | 86.5% | 60.1% | 91.9% | 106% | 93.5% | 
2 | COc1ccc(/C=C(\C#N)C(=O)N2c3ccccc3Sc3ccc(SC)cc32)cc1F | 91.4% | 88.8% | 90% | 97% | 94.4% | 84.5% | 85.7 | 84.4% | 111% | 97.3% | 80.8% | 84.7% | 100% | 91.8% | 104% | 96.7% | 93.1% | 105% | 
3 | CC[C@H](CO)Nc1ccc2ncc(C#Cc3cncc(C(=O)Nc4ccc(CN5CCN(C)CC5)c(C(F)(F)F)c4)c3)n2n1 | -80.8% (active) | -25.7% (active) | -16.6% (active) | -45% (active) | -93% (active) | -75.8% (active) |  | -97.2% (active) | -92.5% (active) | -94.3% (active) | 0.0289% (active) | -60.6% (active) | -95.7% (active) | -60.5% (active) | -82.1% (active) | -91.5% (active) | -85.9% (active) | -95.5% (active) | -81.5% (active)
4 | CNC(=O)c1cc(-c2ccc(NS(=O)(=O)c3ccc(C)cc3)cc2)nc2cccnc12 | 103% | 88.7% | 110% | 99.7% | 107% | 91.6% |  | 110% | 116% | 113% | 101% | 95% | 133% | 107% | 108% | 102% | 105% |  | 101%
5 | CCc1cccc2c3c(sc12)C(c1ccc(Cl)cc1)C(C#N)=C(/N=C/c1ccc(Cl)cc1)O3 (configuration not stated) | 17.1% | 53.3% | 37.3% | 37% | 7.17% (active) | 10.8% | 33.8 | 39.5% | 16.7% | 12.1% | 10% | 33.8% | -31% (active) | 58.3% | -22.7% (active) | -7.57% (active) | 60.4% | 1.34% (active) | 
6 | CC(=O)N(C)C1CCc2c(sc(NC(=O)c3ccc(C(C)(C)C)cc3)c2C(N)=O)C1 (configuration not stated) | 85.3% | 47.3% | 78.7% | 34.7% | 10.8% | 70.4% |  | 90.9% | 103% | 58.9% | 62.3% | 75.5% | 96.2% | 99% | 43.8% | 79.7% | 86.9% | 75.5% | 
7 | O=S(=O)(Nc1cccc2ccccc12)c1ccc(-c2cnc(C3CC3)o2)cc1 | 23.2% | 64.6% | 40.4% | 39.3% | 11.2% | 21.9% |  | 50.2% | 9.76% (active) | 15.3% | 8.55% (active) | 27.6% | 7.94% (active) | 55.5% | 0.665% (active) | 7.47% (active) | 69% | 14.5% | 61.4%
8 | CC(=O)N1N=C(c2cccc(-n3cccc3)c2)CC1c1cccc(F)c1 (configuration not stated) | 82.1% | 94.5% | 90.3% | 109% | 107% | 94.8% |  | 102% | 104% | 114% | 99.9% | 94.8% | 86.1% | 113% | 107% | 101% | 104% | 97.6% | 88.3%

From PubChem BioAssay (NCI)
